Our source for the growth values is PubChem BioAssay (NCI).

This is part of a sample that, as a whole, favours compounds with a hit. Of some 83,000 tested, about 20% had one in any assay.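 Note: values are percent growth. 100 is the growth of untreated cells, values between 100 and 0 indicate rising inhibition; between -100 and 0 indicates cell death.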 Unmarked numbers belong to inactive results. Activity calls are given as the source filed them. How the source made its calls: active means growth percent below 10; inactive means the rest.

What all share (assay): NCI-60 one-dose screen, 48 h (100 = growth as untreated, 0 = no growth, -100 = all killed)
Common to all, as to conditions: 10 µM unless noted

Experiment [1] relates to NCI-H23 lung.
Experiment [2] relates to NCI-H226 lung.
Experiment [3] concerns NCI-H322M lung.
In experiment [4] the test system is HOP-62 NSCLC.
The subject of experiment [5] is NCI-H460 lung.
Experiment [6] has as its system HOP-92 NSCLC.
In experiment [7] the test system is NCI-H522 lung.
Experiment [8] concerns A549/ATCC NSCLC.
The test system of experiment [9] is 786-0 renal.
Experiment [10] deals with COLO 205 colon.
Experiment [11] concerns DU-145 prostate.
For experiment [12], the system named is K-562 leukemia.
Experiment [13] deals with MALME-3M melanoma.
For experiment [14], the system named is MDA-MB-231 breast.
The subject of experiment [15] is RXF 393 renal.
Experiment [16] relates to SF-268 CNS.
The test system of experiment [17] is SF-295 CNS.
Experiment [18] relates to SF-539 CNS.
The subject of experiment [19] is UACC-257 melanoma.
Experiment [20] has as its system M14 melanoma.

Turning to `CC/C=C\C/C=C/C=C1/C(=O)C=C[C@@H]1C/C=C\CCCC(=O)OC`, the growth was 24.9% in [1]; 55.7% in [2]; 95.8% in experiment [3]; 36.1% in [4]; 76.2% in experiment [5]; 42.4% in experiment [6]. The growth in experiment [7] is -32.3% (active); in [8], 80.8%; in [9] it was -15% (active); in experiment [10], 14.1%; in [11], 40.1%; in [12], 2.34% (active). For the same compound, the growth was 35% in [13]; 4.18% (active) in experiment [14]; 32.9% in experiment [15]; 21.9% in experiment [16]; 81.8% in [17]; 26.8% in [18]. Further, the growth in [19] was 66.5%; in experiment [20] it was 32.1%.
Turning to `Nc1nc(C(=O)N/N=C/c2ccc(N3CCOCC3)cc2)nn1-c1ccc(S(N)(=O)=O)cc1`, the growth in [1] was 100%; in experiment [2], 96.7%; in [3] it was 106%; in experiment [4], 103%; in experiment [5], 110%; in experiment [6] it was 97.7%. Besides, the growth was 101% in [7]; 100% in [8]; 95.7% in experiment [9]; 120% in experiment [10]; 105% in [11]; 94% in experiment [12]. Also, the growth was 107% in experiment [13]; 115% in experiment [14]; 108% in experiment [15]; 99% in experiment [16]; 104% in [17]; 105% in experiment [18]. Further, the growth in [19] is 107%; in experiment [20], 103%.
Regarding `CC(/C=C1\SC(=S)N(CC(=O)NC(Cc2c[nH]c3ccccc23)C(=O)O)C1=O)=C\c1ccccc1` (stereo not given), the growth in experiment [1] is 99.9%; in [2] it was 102%; in experiment [3], 102%; in experiment [4] it was 96.3%; in experiment [5], 103%; in experiment [6], 106%. Besides, the growth in experiment [7] is 93.3%; in experiment [8], 103%; in [9], 102%; in experiment [10], 116%; in experiment [11], 112%; in [12] it was 107%. The growth in experiment [13] is 107%; in experiment [14] it was 104%; in experiment [15], 106%; in experiment [16], 92.8%; in [17] it was 104%; in experiment [18], 104%. Further, the growth in experiment [19] was 100%; in [20], 103%.
As to `CNCc1cccc2c1OCCOCCN(C)C(=O)CN(C)S(=O)(=O)c1ccc(cc1)-c1cnc(N)c(n1)C(=O)N2`, the growth in experiment [1] was 6.92% (active); in experiment [2], -33.3% (active); in [3], 40.4%; in experiment [4], -6.9% (active); in experiment [5], -40.9% (active); in experiment [6], 46.5%. For the same compound, the growth is 23.5% in [7]; 11.9% in [8]; -40.3% (active) in [9]; 19.9% in experiment [10]; 7.84% (active) in experiment [11]; -39.5% (active) in experiment [12]. Besides, the growth in experiment [13] is -85.3% (active); in experiment [14] it was 67.6%; in experiment [15] it was -0.929% (active); in experiment [16], 28.3%; in experiment [17], 36.1%; in experiment [18], -50.7% (active). Further, the growth in experiment [19] was 41.6%; in experiment [20], 2.41% (active).
Regarding `NC(=S)N/N=C/c1cn(-c2ccccc2)nc1-c1cc2ccccc2oc1=O`, the growth in experiment [1] was 78.2%; in experiment [2] it was 81.3%; in experiment [3], 89.2%; in experiment [4] it was 72.3%; in [5], 21%; in [6] it was 79.7%. Further, the growth is 36.5% in [7]; 46.4% in experiment [8]; 62.4% in [9]; 46.4% in experiment [10]; 85.3% in [11]; 17.1% in [12]. The growth in experiment [13] is 48.8%; in experiment [14], 34.3%; in experiment [15], 78%; in experiment [16], 66.1%; in experiment [17], 48.1%; in experiment [18] it was 57.2%. The growth in experiment [19] is 71.5%; in experiment [20], 22.1%.
Take `CS(=O)(=O)Nc1cncc(-c2ccc3ncnc(Nc4ccc(F)c(Cl)c4)c3c2)c1`: the growth in [1] is 33.1%; in experiment [2], 55.7%; in experiment [3], 10.5%; in experiment [4] it was 40.1%; in [5] it was 61.9%; in [6], -4.23% (active). The growth was 8.87% (active) in [7]; 43.1% in experiment [8]; 62% in experiment [9]; 32.5% in experiment [10]; 36.5% in [11]; 35.3% in [12]. Moreover, the growth in experiment [13] was 44.1%; in [14] it was 54.6%; in experiment [15] it was 24.9%; in experiment [16] it was 41.5%; in [17] it was 44.5%; in [18], 32.5%. Moreover, the growth was 35.2% in [19] and 52.5% in experiment [20].
As for `O=C(CCCCCCN1CC(=O)N2[C@@H](C3CCCCC3)c3[nH]c4ccccc4c3C[C@H]2C1=O)NO`, the growth in experiment [1] was 72.2%; in [2] it was 97.1%; in [3] it was 79%; in [4] it was 65.9%; in experiment [5], 61.1%; in experiment [6], 59.1%. Besides, the growth in experiment [7] is 39.9%; in experiment [8], 86.5%; in experiment [9] it was 88%; in experiment [10], 62.9%; in experiment [11], 80%; in experiment [12], 31.1%. Moreover, the growth in experiment [13] was 37.5%; in experiment [14], 82.9%; in experiment [15], 65.2%; in [16] it was 106%; in experiment [17] it was 89.2%; in experiment [18] it was 69.3%. Further, the figures for the growth in experiment [19] and in [20] were 54.1% and 63.8%, respectively.
Regarding `Cc1cc2oc(=O)cc(CP(=O)(O)O)c2cc1O`, the growth in experiment [1] was 100%; in experiment [2], 102%; in experiment [3] it was 91.2%; in experiment [4], 97.3%; in [5], 103%; in experiment [6] it was 100%. The growth in experiment [7] was 93.9%; in experiment [8] it was 99.9%; in [9], 105%; in experiment [10] it was 104%; in experiment [11] it was 103%; in experiment [12] it was 107%. Further, the growth in experiment [13] was 85.8%; in experiment [14], 97.4%; in experiment [15], 103%; in [16], 96.6%; in experiment [17], 100%; in experiment [18], 96.8%. For the same compound, the growth in experiment [19] is 94.5%; in [20], 103%.
